This is an account of results in PubChem BioAssay (NCATS).

Records with an inconclusive call do not appear. Values without a mark were called inactive. The source made the active and inactive calls. Unless noted, calls come from the whole dose curve; as a rule, active = well fitted curve in the direction sought with a large enough effect; inconclusive = small, poorly fitted or top-dose-only effect, or another doubt; inactive = no such curve, though single readings can be large; an effect the other way counts as inactive or inconclusive.

The nature of test [1]: qHTS for Inhibitors of Plasmodium falciparum (DD2) proliferation (AID 504314).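 Note: parasite DNA measured by SYBR Green fluorescence after red cell lysis; plate controls were DMSO vehicle for no effect and artemisinin wells for full effect.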 The essentials: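 Quantitative HTS growth inhibition: SYBR Green I binding to parasite DNA after 72 h drug exposure of infected erythrocytes (0.3% parasitemia, 2.5% hematocrit). Signals normalized per plate to inhibitor and vehicle wells.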
For orientation: qHTS replaces the single test concentration by a dilution series.

The nature of test [2]: qHTS for Inhibitors of Plasmodium falciparum (7G8) proliferation (AID 504316). Note: nearly all actives have a fitted effect of over 65% in size. Note: potency is the fitted concentration of half-maximal effect. The essentials:
(§1)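 Erythrocytes infected with P. falciparum line (0.3% parasitemia, 2.5% hematocrit final) incubated with compounds 72 h at 37 °C, 5% CO2; SYBR Green lysis buffer added, fluorescence read next day. Normalized to 0.29 uM artemisinin and DMSO.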

Test [3] can be described thus: qHTS for Inhibitors of Plasmodium falciparum (HB3) proliferation (AID 504318).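 Note: 0% = DMSO vehicle and -100% = artemisinin control; nearly all actives have a fitted effect of over 60% in size.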 In outline: as §1
Test [4] has as its target Atrial natriuretic peptide receptor 1 (Homo sapiens) (UniProt P16066). The test can be described thus: Natriuretic polypeptide receptor (hNpr1) antagonism - Pilot CMLD screen (AID 1347052; calls by dose curve;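 note: HEK293 cells with hNpr1 stimulated by hNppA peptide at 0.1 nM; cGMP level read as GloSensor luciferase luminescence after agonist stimulation; series mostly up to about 9.2 µM; % is set by controls: 0 for no effect and ±100 for the full control effect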).
Test [5] is described as follows: qHTS for Inhibitors of Plasmodium falciparum (CP250) proliferation (AID 504320).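 Note: plate controls were DMSO vehicle for no effect and 0.29 µM artemisinin control for full effect.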 In outline: as §1
The target of test [6] is Cytochrome P450 3A4 (Homo sapiens) (UniProt P08684). The test can be described thus: qHTS Assay for Inhibitors and Substrates of Cytochrome P450 3A4 (AID 884). Note: potency is the fitted concentration of half-maximal effect; nearly all actives have a fitted effect of over 50% in size. In outline: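 20 nM human CYP3A4 with 25 uM Luciferin-PPXE (at KM) in 200 mM KPO4, preincubated 10 min with compound; NADPH regeneration started a 60 min RT reaction. Luciferin detected by luminescence, normalized to 57 uM ketoconazole as full inhibition.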

Test [7] can be described thus: qHTS for Inhibitors of Plasmodium falciparum (GB4) proliferation (AID 504315).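 Note: 0% = DMSO vehicle and -100% = 0.29 µM artemisinin control; nearly all actives have a fitted effect of over 50% in size.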 The essentials:
as §1

Test [8] has as its target Cytochrome P450 2C9 (Homo sapiens) (UniProt P11712). The test can be described thus: qHTS Assay for Inhibitors and Substrates of Cytochrome P450 2C9 (AID 883). Note: potency is the fitted concentration of half-maximal effect; nearly all actives have a fitted effect of over 60% in size. The essentials: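 Human CYP2C9 (10nM) with Luciferin-H at 100uM (its KM) in 25mM KPO4; compound preincubated 10 min at 37C, then NADPH regeneration for 60 min at 37C. Luciferin read by luminescence after detection reagent; normalized to 57uM sulphaphenazole as full inhibition.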

Chain of Atrial natriuretic peptide receptor 1 (Homo sapiens) (P16066 whole entry, looked up): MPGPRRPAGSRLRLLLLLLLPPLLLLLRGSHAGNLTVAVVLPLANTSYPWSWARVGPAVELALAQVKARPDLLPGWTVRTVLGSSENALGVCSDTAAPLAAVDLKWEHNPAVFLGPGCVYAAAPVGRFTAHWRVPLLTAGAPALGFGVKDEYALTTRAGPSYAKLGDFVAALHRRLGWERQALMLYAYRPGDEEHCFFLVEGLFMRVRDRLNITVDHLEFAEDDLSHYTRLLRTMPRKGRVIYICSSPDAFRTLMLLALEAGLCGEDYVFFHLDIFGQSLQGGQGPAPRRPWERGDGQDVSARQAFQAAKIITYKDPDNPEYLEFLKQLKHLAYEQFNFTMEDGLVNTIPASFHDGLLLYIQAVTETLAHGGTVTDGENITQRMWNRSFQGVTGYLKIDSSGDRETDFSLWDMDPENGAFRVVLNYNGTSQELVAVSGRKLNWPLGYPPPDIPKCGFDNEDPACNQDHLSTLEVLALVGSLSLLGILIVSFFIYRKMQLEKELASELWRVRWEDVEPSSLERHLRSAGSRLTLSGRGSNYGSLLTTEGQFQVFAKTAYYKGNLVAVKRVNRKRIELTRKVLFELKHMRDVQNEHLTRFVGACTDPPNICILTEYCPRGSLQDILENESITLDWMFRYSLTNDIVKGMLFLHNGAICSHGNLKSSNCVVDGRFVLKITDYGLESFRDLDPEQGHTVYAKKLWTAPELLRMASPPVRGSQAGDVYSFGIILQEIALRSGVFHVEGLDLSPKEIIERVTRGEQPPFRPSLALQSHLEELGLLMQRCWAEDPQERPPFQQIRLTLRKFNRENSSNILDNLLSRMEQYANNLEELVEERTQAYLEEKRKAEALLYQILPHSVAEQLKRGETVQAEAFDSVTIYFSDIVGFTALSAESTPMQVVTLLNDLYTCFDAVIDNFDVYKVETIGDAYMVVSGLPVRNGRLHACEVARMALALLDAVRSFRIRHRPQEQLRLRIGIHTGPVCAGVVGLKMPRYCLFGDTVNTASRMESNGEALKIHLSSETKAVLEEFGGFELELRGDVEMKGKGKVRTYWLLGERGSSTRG
Chain of Cytochrome P450 3A4 (Homo sapiens) (P08684 whole entry, looked up): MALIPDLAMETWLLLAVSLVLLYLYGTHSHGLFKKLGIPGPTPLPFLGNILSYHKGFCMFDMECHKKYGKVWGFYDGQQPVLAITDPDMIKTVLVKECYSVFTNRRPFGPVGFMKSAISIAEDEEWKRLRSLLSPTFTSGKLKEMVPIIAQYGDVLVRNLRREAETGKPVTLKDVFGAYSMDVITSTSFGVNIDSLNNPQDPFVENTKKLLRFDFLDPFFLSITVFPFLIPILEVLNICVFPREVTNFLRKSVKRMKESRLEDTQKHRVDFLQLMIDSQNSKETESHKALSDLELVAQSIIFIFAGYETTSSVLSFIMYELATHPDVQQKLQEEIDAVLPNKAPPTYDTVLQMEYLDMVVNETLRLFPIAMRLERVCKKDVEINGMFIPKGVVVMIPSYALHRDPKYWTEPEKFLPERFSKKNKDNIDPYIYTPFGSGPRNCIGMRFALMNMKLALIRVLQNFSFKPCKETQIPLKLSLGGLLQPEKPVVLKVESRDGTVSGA
Chain of Cytochrome P450 2C9 (Homo sapiens) (P11712 whole entry, looked up): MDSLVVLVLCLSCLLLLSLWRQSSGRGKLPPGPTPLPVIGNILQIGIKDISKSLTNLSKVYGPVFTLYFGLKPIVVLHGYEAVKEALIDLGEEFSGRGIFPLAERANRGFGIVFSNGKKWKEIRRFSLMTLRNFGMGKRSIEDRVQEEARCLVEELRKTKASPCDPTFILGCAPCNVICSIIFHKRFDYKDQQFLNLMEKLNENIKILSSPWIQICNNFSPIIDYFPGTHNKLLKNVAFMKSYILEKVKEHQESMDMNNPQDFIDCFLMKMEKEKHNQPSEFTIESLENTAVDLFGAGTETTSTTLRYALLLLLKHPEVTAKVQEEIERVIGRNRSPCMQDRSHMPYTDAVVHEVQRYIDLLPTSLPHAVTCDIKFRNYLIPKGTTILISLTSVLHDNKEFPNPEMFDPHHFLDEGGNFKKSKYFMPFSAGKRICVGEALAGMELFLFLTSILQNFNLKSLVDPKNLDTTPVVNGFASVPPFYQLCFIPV

`C=CCC(Nc1ccc(OC)cc1)C(=O)OCC` (configuration not stated): the Potency entry in test [1], in test [2], in test [3] and in test [4] was “inactive” throughout.

`CCO[C@H](c1cc(OC)cc([N+](=O)[O-])c1OC)[C@H](C)[C@@H](OC)[C@H](C)C=CCC(=O)OC`: the Potency entry in test [1], in test [2] and in test [4] was “inactive” in each case.

On to `CCN1C(=NCc2ccc(OC)cc2)NC(c2cccc(F)c2)C(C(=O)OC)=C1C` (configuration not stated), for which the Potency entry in test [1], in test [2], in test [3], in test [5] and in test [4] was “inactive” each time.

As to `C=C(Nc1ccc(OC)cc1)C(=O)OC`, the Potency entry in test [1], in test [2], in test [3], in test [5] and in test [4] was “inactive” throughout.

Turning to `COC(=O)C1=C(C(=O)OC)[C@@H]2N(C)c3ccccc3[C@@]23C[C@@H](C(=O)OC)N(C(=O)c2ccc(Br)cc2)C3=N1`, the Potency result in test [1], in test [2], in test [3], in test [5] and in test [4] was “inactive” in each case.

Turning to `COc1ccc(-c2cnnc(CCCn3ccnc3-c3ccccc3)n2)cc1`, the Potency in test [6] is 6310 nM (active). Further, the Potency entry in test [1], in test [7] and in test [4] was “inactive” each time.

Consider `CCCCc1cc2c(cn1)=C(OC(=O)c1ccco1)C(C)(OC(=O)CC)C(=O)C=2` (configuration not stated), for which, in test [1], the activity, negative = inhibition was 5.3% [at 1.12 µM]. The Potency in test [2] was 1510 nM (active). Besides, the Potency result in test [3], in test [5] and in test [4] was “inactive” throughout.

Consider `COC1=C[C@H](C(=O)NCCOC(C)=O)[C@@]2(C)Cc3ccccc3[C@@H]2CC1=O`, for which the Potency entry in test [1], in test [2], in test [3] and in test [4] was “inactive” each time.

Regarding `CCOC(=O)CN1C(=O)C2(CC(C)=C[C@@H](C)O2)c2c(Br)cccc21` (some centres not stated), the Potency result in test [1], in test [2], in test [3], in test [5] and in test [4] was “inactive” throughout.

`COC(=O)C1=C[C@@]2(c3ccc(OC)cc3[C@@H](OC)[C@@H]2C)[C@@H]2C=C[C@@H]1C2`: the Potency entry in test [1], in test [2] and in test [4] was “inactive” in each case.

In the case of `C=CCN1c2ccccc2[C@]23C[C@@H](C(=O)OC)N(C(=O)OCC)C2=NC(C(=O)OC)=C(C(=O)OC)[C@H]13`, the Potency result in test [1], in test [2], in test [3] and in test [4] was “inactive” in each case.

Regarding `CC(C)=CCC12CC3[C@@H](O)C(C(=O)c4ccccc4)(C1=O)C(=O)C(CC=C(C)C)(C2=O)C3(C)C` (some centres not stated), the Potency entry in test [1], in test [2] and in test [4] was “inactive” throughout.

For `COc1ccc(C(O)C2=CCCC2=O)cc1` (configuration not stated), the Potency result in test [1], in test [2], in test [3], in test [5] and in test [4] was “inactive” in each case.

As for `CC(=CCO)CCO`, the Potency result in test [1], in test [2], in test [3], in test [5] and in test [4] was “inactive” throughout.

As to `CCOC(=O)NN=C1C[C@@H](O)[C@@H](O)[C@@H]2[C@H]3C(=O)N(Cc4ccc5c(c4)OCO5)C(=O)[C@@H]3CC[C@H]12`, the Potency result in test [1], in test [2], in test [3], in test [5] and in test [4] was “inactive” throughout.

Take `COC(=O)CC=C[C@@H](C)[C@H](OC)c1cc(OC)ccc1Br`: the Potency entry in test [1], in test [2] and in test [4] was “inactive” throughout.

With `COC(=O)C1=C(C(=O)OC)[C@@H]2N(C)c3ccccc3[C@@]23CCC(=O)N(Cc2cc(OC)c(OC)c(OC)c2)C3=N1`, the Potency result in test [1], in test [7], in test [5] and in test [4] was “inactive” throughout.

As for `CC=CC1=CC2=CC(=O)C(C)(OC(=O)c3c(C)cc(O)cc3O)C(=O)C2=CO1` (configuration not stated), the Potency result in test [1], in test [2], in test [3], in test [5] and in test [4] was “inactive” each time.

For the compound `COC[C@H]1O[C@]2(c3ccccc3)CO[C@@H]1[C@@H](C=Cc1ccccc1)C2`, the Potency entry in test [1], in test [2], in test [3] and in test [4] was “inactive” each time.

Take `COC(=O)c1c(C(=O)OC)c2c3cc(OC)c(OC)cc3ccn2c1C(=O)OC`: the Potency result in test [1], in test [2], in test [3], in test [5] and in test [4] was “inactive” throughout.

For `C=CCOC(=O)[C@H](O)[C@@H](O)C(=O)OCC=C`, the Potency entry in test [1], in test [2], in test [3] and in test [4] was “inactive” throughout.

For the compound `CCOC(=O)C1=C(CCl)NC(=O)N(C(C)=O)C1c1ccccc1` (configuration not stated), the Potency entry in test [1], in test [2], in test [3], in test [5] and in test [4] was “inactive” in each case.

Take `COC(=O)[C@@H](O)CC[C@@H](C)Cc1c(OC)c(OC)c(C)c(OC)c1OC`: the Potency entry in test [1], in test [2], in test [3] and in test [4] was “inactive” throughout.

On to `COc1ccc(-c2nc3c(c4c2C[C@H](c2ccccc2)OC4)CN(C(=O)c2cc(I)ccc2F)CC3)c(C)c1`, for which the activity, negative = inhibition in test [1] was -3.98% [at 1.12 µM]. Further, the Potency in test [2] was 1900 nM (active). The Potency entry in test [4] was “inactive”.

Regarding `O=C1CCC=C1C(O)c1ccc2c(c1)OCO2` (configuration not stated), the Potency entry in test [1], in test [2], in test [3], in test [5] and in test [4] was “inactive” throughout.

On to `CC1(OC(=O)C2CCCC2)C(=O)C=C2C=C(c3ccsc3)OC=C2C1=O` (configuration not stated), for which the Potency entry in test [1], in test [2], in test [3], in test [5] and in test [4] was “inactive” each time.

In the case of `C[C@@H]1CC[C@H]2C(=O)N3[C@@H](CC[C@@H](C)[C@@H]3c3ccc(Br)cc3)C(=O)N2[C@@H]1c1ccc(Br)cc1`, the Potency in test [8] was 3980 nM (active). The Potency result in test [1], in test [7], in test [5] and in test [4] was “inactive” throughout.

`C[C@H](ON=C1[C@H]2CCn3c(=O)n(-c4ccccc4)c(=O)n3[C@@H]2[C@H](O)[C@@H]2O[C@H]12)c1cn([C@H](CO)Cc2ccccc2)nn1`: the Potency result in test [1], in test [2], in test [3], in test [5] and in test [4] was “inactive” in each case.

As to `C=CCOC(=O)C(C(C)=O)[C@@H](NC(=O)OC)c1ccco1` (some centres not stated), the Potency result in test [1], in test [2], in test [3], in test [5] and in test [4] was “inactive” each time.
